AmpC no deterg = qHTS Inhibitors of AmpC Beta-Lactamase (assay without detergent); actives 0.52% (n = 330,000); Potency, µM (titrated, usually from 57.1 µM), for inactives: top-dose activity change, negative = inhibition, most hits filed as inhibitors; AmpC nitrocefin hydrolysis, absorbance 480 nm, 0.0001% Triton; P00811;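 further: potency means the concentration at half of the fitted maximal effect; plate controls were no compound for no effect and no enzyme for full effect; nearly all actives have a fitted effect of over 20% in size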
Target sequence (P00811 whole entry, looked up): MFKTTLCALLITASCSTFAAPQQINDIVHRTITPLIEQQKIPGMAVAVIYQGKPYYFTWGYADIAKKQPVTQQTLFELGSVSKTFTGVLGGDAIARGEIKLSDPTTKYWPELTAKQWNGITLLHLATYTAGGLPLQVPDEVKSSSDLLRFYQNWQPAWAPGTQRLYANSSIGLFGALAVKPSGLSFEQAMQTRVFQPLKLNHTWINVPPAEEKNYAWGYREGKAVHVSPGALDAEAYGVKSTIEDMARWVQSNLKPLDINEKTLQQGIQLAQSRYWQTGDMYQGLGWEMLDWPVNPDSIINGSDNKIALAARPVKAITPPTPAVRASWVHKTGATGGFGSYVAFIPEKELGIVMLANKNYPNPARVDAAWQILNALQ
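20 mM phosphate pH 7.0 + 0.01% (detergent screen) or 0.0001% Triton X-100; 5.3 nM AmpC reagent; cpd preinc 15 min RT; nitrocefin (800 uM stock) to start; A480 q20 s × 4 min; Activity was normalised to no-enzyme and no-compound control wells.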
AMA1-RON2 inh = qHTS for Inhibitors of AMA1-RON; Towards Development of Antimalarial Drug Lead: Primary Screen; Plasmodium falciparum AMA1 (3D7) - RON2 peptide interaction; AlphaScreen AMA1-biotinylated RON2 peptide binding; Potency, µM (series often up to 58.2 µM), for the others: at the top dose activity change, negative = inhibition, usual class: inhibitors; actives 0.2% (n = 360,000); AID 720542, 2013;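 further: potency means the concentration at half of the fitted maximal effect; 0% = vehicle wells and -100% = peptide control; nearly all actives have a fitted effect of over 45% in size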
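AMA1 (3D7) with his tag at 25 nM final met compounds first, then biotinylated RON2 peptide at 25 nM; detection used donor plus acceptor beads, 10 µg/mL apiece, read by AlphaScreen after 30 min at room temperature.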
CHX counter = Cycloheximide Counterscreen for Small Molecule Inhibitors of Shiga Toxin; cell reporter, cycloheximide protein synthesis inhibition counterscreen; max response, %; actives 12% (n = 300,000); in the data active means max response mostly above about 13%, no sharp cut-off; inactive means mostly below about 14%; further: read at 38.3 µM for the half of the compounds with a filed dose; 0% is about no effect
AmpC detergent = qHTS Inhibitors of AmpC Beta-Lactamase (assay with detergent) | P00811 | AmpC hydrolysis of nitrocefin, absorbance 480 nm, 0.01% Triton | Potency, µM (top dose mostly 114 µM), for the others: at the highest dose activity change, negative = inhibition, hits mostly inhibitors | actives 0.041% (n = 370,000) | AID 485294, 2010;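 further: potency means the concentration at half of the fitted maximal effect; 0% = no-compound wells and -100% = no-enzyme wells; nearly all actives have a fitted effect of over 25% in size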
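20 mM phosphate pH 7.0 + 0.01% (detergent screen) or 0.0001% Triton X-100; 5.3 nM AmpC reagent; cpd preinc 15 min RT; nitrocefin (800 uM stock) to start; A480 q20 s × 4 min; Activity was normalised to no-enzyme and no-compound control wells.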
Shiga toxin inh = A qHTS for Small Molecule Inhibitors of Shiga Toxin; Vero cells, Shiga toxin protein synthesis inhibition reporter; inhibition, % at 38.7 µM; actives 9.2% (n = 290,000); AID 2315, 2010; in the data active means inhibition mostly above about 28%, no sharp cut-off; inactive means mostly below about 43%; further: 0% is about no effect
SARS PLP yeast = qHTS of Yeast-based Assay for SARS-CoV PLP. Potency, µM (highest dose often 32.9 µM), for the others: top-dose activity, positive = growth rescue, usual class: activators. actives 0.19% (n = 330,000). S. cerevisiae expressing SARS-CoV PLpro, growth rescue; calls by dose curve; further: potency means the concentration at half of the fitted maximal effect; 0% is about no effect; nearly all actives have a fitted effect of over 55% in size
* marks the source's active call; other numbers are inactive results; ? = inconclusive; nt = not tested or not shown. This excerpt belongs to a sample that is enriched for hits. Unless noted, the call rests on the fitted dose curve; in most records, active means well fitted curve in the direction sought with a large enough effect; inconclusive means small, poorly fitted or top-dose-only effect, or another doubt; inactive means no such curve, though single readings can be large; an effect the other way counts as inactive or inconclusive.

SMILES | AmpC no deterg | AMA1-RON2 inh | CHX counter | AmpC detergent | Shiga toxin inh | SARS PLP yeast
COc1ccc2c(c1)CC/C(=C/c1ccncc1)C2=O | -8% | -19% | 32* | ? | 54 | -61%
CCCCCCCCC(=O)N/N=C/c1cccc(Br)c1 | -10% | 7% | -5 | 3% | -12 | 2%
Cc1ccc(NC(=O)c2sc3nc(N4CCOCC4)c4c(c3c2N)CC(C)(C)OC4)cc1 | -13% | -10% | 22* | 4% | 6 | -4%
COc1ccccc1/C=C1/SC(=S)N(CCC(=O)Nc2cccnc2)C1=O | 0% | -5% | 36* | -6% | 10* | ?
CCOC(=O)c1ccc(CSc2nnc(N)s2)cc1 | -17% | 1% | 39* | 1% | 92* | -3%
O=C(Nc1ccccc1Cl)c1ccccc1Oc1ccc(C(F)(F)F)cc1[N+](=O)[O-] | -27% | ? | -3 | 0% | -8 | -30%
O=C(C/C=N\O)Nc1ccc(Oc2ccccc2)cc1 | -48% | 11% | 10 | 6% | 11 | 0%
O=S(=O)(Nc1cccc(-c2cn3cccnc3n2)c1)c1ccc(F)cc1 | -46% | -13% | -4 | 0% | 4 | 2%
Cc1ccc(NC(=O)NNC(=O)c2cc3ccccc3cc2O)cc1 | 10µM* | 67% | -1 | -1% | -4 | 0%
O=C(Nc1ccc(F)cc1)c1csc(Cc2ccccc2)n1 | -18% | -2% | 55* | 2% | 104* | -6%
CC(=O)c1ccc(S(=O)(=O)N2CCN(c3ccccc3F)CC2)cc1 | 0% | 4% | 0 | 6% | 24 | 0%
CCN(CC)S(=O)(=O)c1cc(C(=O)Nc2ccc(Cl)cn2)ccc1C | -24% | -5% | 33* | -7% | 79* | -6%
CCOC(=O)C1CCCN(c2cc(=O)n(-c3ccccc3Cl)c(=O)[nH]2)C1 (centres undefined) | 5% | 3% | -1 | -10% | 9 | 2%
CN(CCOc1ccccc1)C(=O)c1cc(S(=O)(=O)N2CCCCC2)ccc1Cl | 43% | -21% | nt | -10% | nt | 0%
Cc1ccccc1NC(=O)c1ccccc1NC(=O)c1ccco1 | -26% | -19% | 1 | -11% | -7 | -1%
C/C(N)=C(/C#N)C(=O)CSc1nnc(Nc2cccc(C)c2C)s1 | -11% | 3% | 22* | -3% | 40* | 2%
CCCOc1ccc(F)cc1-c1cc(C(=O)NCc2ccc(C(F)(F)F)cc2)[nH]n1 | nt | 0% | nt | nt | nt | nt
CCOC(=O)CN1C(=O)C(O)(CC(=O)c2cc(OC)ccc2OC)c2ccccc21 (centres undefined) | nt | nt | nt | 0% | nt | nt
CC1=C(C(=O)N2CCOCC2)CC(CC(=O)NCc2cccs2)C(=O)N1Cc1ccc(F)cc1 (centres undefined) | nt | 6% | nt | nt | nt | nt
Cc1ccccc1OC(C)C(=O)Nc1ccc2c(c1)OCCO2 (centres undefined) | -9% | 0% | 34* | 2% | 21 | -2%
CCOC(=O)CCC(=O)N1CCOCCN(C(=O)CCC(=O)OCC)CCOCC1 | -10% | -4% | -3 | -9% | -15 | 2%
CCc1cccc(C)c1NC(=O)C1C2CCC(O2)C1C(=O)O (centres undefined) | -7% | -29% | -4 | -2% | -4 | 2%
Cc1ccc(C)c(Nc2ncnc3nc[nH]c23)c1 | -13% | 28% | -7 | ? | -15 | -6%
O=C(NCCCNC(=O)c1ccccn1)c1ccc(Cl)cc1 | -20% | 68% | -3 | -10% | -4 | 0%
c1ccc(N=Nc2ccc3cccccc2-3)cc1 | nt | 4.5µM* | nt | nt | nt | nt
SMILES | AmpC no deterg | AMA1-RON2 inh | CHX counter | AmpC detergent | Shiga toxin inh | SARS PLP yeast
CN(C)c1ccc(C(=O)/C=C/c2ccccc2)cc1 | -25% | -14% | 44* | 0% | 105* | -7%
COC(=O)c1ccc(COc2ccc(C=O)cc2)o1 | -15% | -2% | 8 | 3% | 12 | 4%
CN(NS(=O)(=O)c1ccc(Cl)cc1)c1cnn(C)c(=O)c1Cl | -14% | -5% | -1 | 0% | -6 | 1%
CCCCC(=O)Nc1cc(C(=O)NCCc2ccccc2)ccc1Cl | -44% | 1% | 18* | ? | 17 | -2%
c1ccc(-c2noc(-c3ccc4ccccc4c3)n2)cc1 | -7% | 1% | 55* | -6% | 105* | 7%
COc1ccc(Br)cc1CN1C(=O)NC2(CCCCCC2)C1=O | -21% | -3% | -3 | -10% | 20 | -1%
C=CCOC(=O)Cn1cnc2c(sc3nc(C)cc(C)c32)c1=O | -1% | -4% | 46* | 10% | 72* | 2%
CCN(CC)c1ccc(C2C(C(=O)Nc3ccccn3)=C(C)NC3=C2C(=O)CC(C)(C)C3)cc1 (centres undefined) | 30% | -24% | -9 | ? | -23 | -7%
Cn1cc(CCNC(=O)CC2C(=O)NCCN2Cc2cccc(Oc3ccccc3)c2)cn1 (centres undefined) | 106% | 19% | -4 | -1% | -9 | -1%
O=C(CCN1C(=O)/C(=C/c2ccccc2F)SC1=S)NCCc1ccc(O)cc1 | ? | -10% | -3 | -7% | -5 | -5%
CC(C)CCOc1ccc(C(=O)Nc2sc3c(c2C#N)CCCCC3)cc1 | nt | nt | nt | -6% | nt | nt
CCOC(=O)c1oc2cc(O)c(CC)cc2c(=O)c1-c1ccc2c(c1)OCCO2 | -9% | -2% | -4 | -17% | -4 | -1%
O=C(N/N=C/c1cccs1)C(O)c1ccccc1 (centres undefined) | -11% | 4% | -1 | 3% | 20 | 2%
NS(=O)(=O)c1cc(C(=O)OCC(=O)c2ccc3c(c2)OCCO3)ccc1Cl | -42% | 0% | 40* | 3% | 59* | 0%
O=C1COc2ccc(C(=O)NCc3ccco3)cc2N1 | -18% | 0% | -1 | ? | -9 | 2%
C=CCN=C1NN=C(c2cc(C)n(CC=C)c2C)CS1 | -48% | 29% | 28* | -2% | 10 | 1%
O=C(Nc1cccc(NC(=O)c2sc3ccccc3c2Cl)c1)c1ccco1 | -22% | 0% | 40* | ? | 69* | -1%
Cc1ccc(NC(=O)C2Cc3ccccc3C(=O)O2)cc1 (centres undefined) | -20% | 0% | 36* | 5% | 87* | 0%
O=C(NCCn1cccn1)c1ccc(OC2CCN(C(=O)C3CC3)CC2)cc1 | 0% | 13% | 8 | -1% | 51 | -1%
CS(=O)(=O)N(CC(=O)N1CCOCC1)c1cc(C(F)(F)F)ccc1Cl | 1% | -4% | -2 | -10% | -12 | -7%
CCN(CC)CCCN(Cc1cc2cc3c(cc2[nH]c1=O)OCO3)C(=O)Nc1ccccc1OC | 0.4µM* | -10% | -1 | -1% | -5 | -1%
Cc1ccc(-c2csc(NC(=O)c3ccccc3Cl)c2C(=O)O)cc1 | -39% | -8% | 23* | -16% | 40* | -1%
O=[N+]([O-])c1cccc(-c2nc(-c3ccccc3)no2)c1 | 22% | -8% | 16 | -3% | 49* | 1%

Screening results as filed in PubChem BioAssay.
